Structures are written as SMILES. Inconclusive results are not listed. Entries that show only a call come without a potency. A number with no mark means an inactive call. Active and inactive are the calls of the source. The call rests on the fitted dose curve; in most records, active means well fitted curve in the direction sought with a large enough effect; inconclusive means small, poorly fitted or top-dose-only effect, or another doubt; inactive means no such curve, though single readings can be large; an effect the other way counts as inactive or inconclusive.

Sequence of Furin (Homo sapiens) (P09958 whole entry, looked up): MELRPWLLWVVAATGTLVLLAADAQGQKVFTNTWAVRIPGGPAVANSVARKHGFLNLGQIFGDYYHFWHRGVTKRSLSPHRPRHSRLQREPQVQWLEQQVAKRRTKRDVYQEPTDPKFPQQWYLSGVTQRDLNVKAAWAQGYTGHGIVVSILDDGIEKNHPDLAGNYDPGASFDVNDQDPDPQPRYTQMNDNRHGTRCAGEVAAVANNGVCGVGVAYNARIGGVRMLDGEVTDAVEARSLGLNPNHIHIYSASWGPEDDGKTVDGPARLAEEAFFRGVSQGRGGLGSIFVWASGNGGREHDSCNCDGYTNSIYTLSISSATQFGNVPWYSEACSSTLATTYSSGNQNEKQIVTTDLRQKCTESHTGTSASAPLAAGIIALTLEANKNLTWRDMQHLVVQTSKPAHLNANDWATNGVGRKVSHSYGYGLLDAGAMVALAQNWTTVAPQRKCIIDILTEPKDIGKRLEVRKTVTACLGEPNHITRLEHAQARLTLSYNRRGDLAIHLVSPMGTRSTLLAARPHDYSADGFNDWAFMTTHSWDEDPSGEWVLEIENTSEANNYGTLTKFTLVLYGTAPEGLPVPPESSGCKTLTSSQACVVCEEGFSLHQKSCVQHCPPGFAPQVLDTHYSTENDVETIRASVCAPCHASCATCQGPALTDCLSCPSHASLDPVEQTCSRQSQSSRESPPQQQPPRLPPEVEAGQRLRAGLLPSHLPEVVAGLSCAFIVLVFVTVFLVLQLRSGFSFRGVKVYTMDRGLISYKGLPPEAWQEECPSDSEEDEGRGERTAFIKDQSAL

System in one assay: not listed separately
Put plainly: qHTS of pediatric cancer cell lines to identify multiple opportunities for drug repurposing: Confirmatory screen for OHS-50 cells (AID 1347128).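 Further: compound exposure lasted 48 h at 37 degrees C; nearly all actives have a fitted effect of over 55% in size.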 Further: potency means the concentration at half of the fitted maximal effect. As to conditions: OHS-50 osteosarcoma cells viability; series mostly up to 45.9 µM. The essentials:
(§1)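 Cells (500-1,000/well) rested 5 h, then received compounds for 48 h; metabolically active cells were measured by CellTiter-Glo luminescence. Final concentrations spanned up to 46 µM (MIPE, 11-point) or 0.59 nM-46 µM (NPC, 8-point) in primary screens, 11-point in follow-ups.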
Regarding `CCCCCCCCCCCCOCCOCCOCCOCCOCCOCCOCCOCCOCCO`, the Potency result is “inactive”.
On the same count and under the same terms, for `C[C@H]1O[C@@H](O[C@H]2CC[C@@]3(C)[C@H](CC[C@@H]4[C@@H]3C[C@@H](O)[C@]3(C)[C@@H](C5=CC(=O)OC5)CC[C@]43O)C2)C[C@H](O)[C@@H]1O[C@H]1C[C@H](O)[C@H](O[C@H]2C[C@H](O)[C@H](O[C@@H]3O[C@H](CO)[C@@H](O)[C@H](O)[C@H]3O)[C@@H](C)O2)[C@@H](C)O1` the value was 0.293 µM (active); for `C[C@@]12C(=O)OC(=O)[C@]1(C)C1CCC2O1`, 4.65 µM (active).
For `CCN[C@@H]1C[C@H](N)[C@@H](OC2OC(CN)=CCC2N)[C@H](O)[C@H]1O[C@H]1OC[C@](C)(O)[C@H](NC)[C@H]1O` (stereo not given in full), the activity change, negative = cytotoxic is 3.87% [at 0.556 µM].
With `COc1ccc(C(=O)c2ccccc2)c(O)c1`, the Potency result is “inactive”.
Consider `O=[N+]([O-])c1ccc(/C=N\O)o1`, for which the Potency result is “inactive”.
Same read-out and setting: the same measure for `NC(N)=NN=C(/C=C/c1ccc([N+](=O)[O-])o1)/C=C/c1ccc([N+](=O)[O-])o1`: 5.22 µM (active); for `CCN1/C(=C/C=C/c2sc3ccccc3[n+]2CC)Sc2ccccc21`: 5.85 µM (active).
The same measure, in the same setting: for `O=C(CCCN1CC=C(n2c(=O)[nH]c3ccccc32)CC1)c1ccc(F)cc1` the value was “inactive”; for `CCCCCCCCCCC[C@@H](C[C@@H]1OC(=O)[C@H]1CCCCCC)OC(=O)[C@H](CC(C)C)NC=O`, “inactive”.

System in a further assay: not listed separately
Kind of assay: qHTS of pediatric cancer cell lines to identify multiple opportunities for drug repurposing: Confirmatory screen for SK-N-SH cells (AID 1347129).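 Further: cells exposed to compound for 48 h before viability read; nearly all actives have a fitted effect of over 60% in size.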 Further: potency means the concentration at half of the fitted maximal effect. As to conditions: SK-N-SH neuroblastoma cell viability; series mostly up to 46.1 µM. An outline of the steps:
as §1
(In general: qHTS replaces the single test concentration by a dilution series.)
For the compound `CN(C)C(=O)Nc1ccc(Cl)c(Cl)c1`, the Potency result is “inactive”.
Still for that read-out and setting: for `C=C[C@@]1(C)CC(=O)[C@]2(O)[C@@]3(C)[C@@H](O)CCC(C)(C)[C@@H]3[C@H](O)[C@H](OC(C)=O)[C@@]2(C)O1` the value was “inactive”.
Same read-out and setting: the same measure for `CCCCCCCCCCCCOCCOCCOCCOCCOCCOCCOCCOCCOCCO`: “inactive”; for `C[C@H]1O[C@@H](O[C@H]2CC[C@@]3(C)[C@H](CC[C@@H]4[C@@H]3C[C@@H](O)[C@]3(C)[C@@H](C5=CC(=O)OC5)CC[C@]43O)C2)C[C@H](O)[C@@H]1O[C@H]1C[C@H](O)[C@H](O[C@H]2C[C@H](O)[C@H](O[C@@H]3O[C@H](CO)[C@@H](O)[C@H](O)[C@H]3O)[C@@H](C)O2)[C@@H](C)O1`: 0.332 µM (active).
The same measure, in the same setting: for `C[C@@]12C(=O)OC(=O)[C@]1(C)C1CCC2O1` the value was “inactive”.
As for `CCN(CC)CCOc1ccc2c(c1)C(=O)c1cc(OCCN(CC)CC)ccc1-2`, the Potency is 18.7 µM (active).
The same measure, in the same setting: the same measure for `CC1CCc2c(N3CCC(O)CC3)c(F)cc3c(=O)c(C(=O)O)cn1c23` (stereo not given): “inactive”.
Turning to `CCN[C@@H]1C[C@H](N)[C@@H](OC2OC(CN)=CCC2N)[C@H](O)[C@H]1O[C@H]1OC[C@](C)(O)[C@H](NC)[C@H]1O` (stereo not given in full), the activity change, negative = cytotoxic is 6.98% [at 0.558 µM].
For the compound `O=C(Oc1cccc2cccnc12)c1ccccc1`, the Potency entry was “inactive”.
Still for that read-out and setting: the same measure for `COc1ccc(C(=O)c2ccccc2)c(O)c1`: “inactive”.
Still for that read-out and setting: the same measure for `O=[N+]([O-])c1ccc(/C=N\O)o1`: “inactive”.
With `NC(N)=NN=C(/C=C/c1ccc([N+](=O)[O-])o1)/C=C/c1ccc([N+](=O)[O-])o1`, the Potency was 2.35 µM (active).
On the same count and under the same terms, the same measure for `CCN1/C(=C/C=C/c2sc3ccccc3[n+]2CC)Sc2ccccc21`: 2.29 µM (active); for `CCCCCCCCCCC[C@@H](C[C@@H]1OC(=O)[C@H]1CCCCCC)OC(=O)[C@H](CC(C)C)NC=O`: “inactive”.

For another assay, the target named is N-terminal Xaa-Pro-Lys N-methyltransferase 1 (Homo sapiens) (UniProt Q9BV86). Put plainly: qHTS Assay for Inhibitors of N-terminal methyltransferase 1 (NTMT1): LOPAC validation of the NTMT1 SAHH-coupled ThioGlo3 Assay (AID 1347143).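 Further: SAH from peptide methylation measured as thiol fluorescence via SAHH coupling and ThioGlo3; nearly all actives have a fitted effect of over 70% in size.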 The conditions noted are these: recombinant NTMT1, SAHH-coupled ThioGlo3 fluorescence; series mostly up to 114 µM. The essentials: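 NTMT1 125nM + cpds (various conc.), 1 min RT; add SAM 100uM/SAHH 10uM/ThioGlo3 15uM (addition mix). SAHH-coupled thiol detection, Ex340/Em450, t0 and 30 min RT; signal normalized to background. LOPAC 1280-cpd pilot.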
Sequence of N-terminal Xaa-Pro-Lys N-methyltransferase 1 (Homo sapiens) (Q9BV86 whole entry, looked up): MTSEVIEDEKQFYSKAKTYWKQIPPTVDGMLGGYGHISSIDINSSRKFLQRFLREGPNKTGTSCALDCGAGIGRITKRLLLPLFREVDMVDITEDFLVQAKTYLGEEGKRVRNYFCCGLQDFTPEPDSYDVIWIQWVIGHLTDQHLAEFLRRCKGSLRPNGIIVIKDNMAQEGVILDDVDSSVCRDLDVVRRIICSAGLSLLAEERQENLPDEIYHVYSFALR
Take `NC(N)=NCc1cccc(I)c1`: the outcome was inactive.
On the same count and under the same terms, for `CCOC(=O)[C@H](CCc1ccccc1)N[C@@H](C)C(=O)N1[C@H](C(=O)O)C[C@H]2CCCC[C@@H]21` the value was “inactive”.
On the same count and under the same terms, for `CN=C(N)NCCC[C@H](N)C(=O)O` the value was “inactive”.

Another assay has as its target Furin (Homo sapiens) (UniProt P09958). Kind of assay: Furin counterscreen qHTS for Zika virus inhibitors (AID 1347149). Further: nearly all actives have a fitted effect of over 70% in size. Further: potency means the concentration at half of the fitted maximal effect. The conditions noted are these: furin enzymatic counterscreen, fluorogenic substrate; series mostly up to 57.5 µM. The text has this:
Avindra Nath, Ph.D., National Institute of Neurological Disorders and Stroke (NINDS), Bethesda, MD
Radhakrishnan Padmanabhan, Ph.D., Georgetown University (GU), Washington D.C.
Zika Virus causes congenital defects, including microcephaly and is associated with Guillain-Barre syndrome, eningoencephalitis and myelitis in infected adult. […] Using a target-based approach, we hope to establish a screening paradigm to uncover novel, cell-active NS2B-NS3 protease (Zika Virus) specific inhibitors from NCATS' collection of small molecules using qHTS.
Four assay panel was created to identify potential Zika Virus inhibitors. Namely, (1) GU unlinked NS2B-NS3 AMC tagged protease qHTS, (2) GU unlinked NS2B-NS3 Rhodamine tagged protease qHTS, (3) NINDS linked NS2B-NS3 AMC tagged protease qHTS, (4) NINDS linked NS2B-NS3 Rhodamine tagged protease qHTS. Active compounds were re-acquired and re-screened to confirm inhibition. Inhibitors were further screened against various confirmatory and counterscreens in dose response format.
Early Translation Branch (ETB)
National Center for Advancing Translational Sciences (NCATS), Rockville, MD
National Institute of Health (NIH), Bethesda, Maryland
1536-well Furin BOC-RVRR-AMC Protocol:
Human recombinant Furin Serine Protease was purchased from Peprotech (catalog #450-47; full length; Rocky Hill, NJ). Briefly, 3 microL of enzyme (final concentrations of 5 nM), in assay buffer (100 mM HEPES pH 7.0, 1 mM CaCl2 with 0.01% Triton X-100) were dispensed into a 1,536-well solid-bottom black plate (Greiner Bio One, Monroe, NC). Twenty-three nL of compounds (final concentration range 7.28 nM to 114 microM) or control Furin Inhibitor I (Dec-RVKR-CMK; final concentration range 0.248 nM to 8.12 microM) were transferred via Wako Pin-tool (Wako Automation, Richmond, VA). Samples were incubated (RT, protected from light) for 15 minutes followed by a 1 microL substrate addition of BOC-RVRR-AMC (final concentration of 2 microM; Km = ~15 muM90). Plates were then read immediately on a ViewLux High-throughput CCD imager (PerkinElmer, Waltham, MA) equipped with standard UV fluorescence optics (340(30) nm excitation, 450(20) nm emission), then incubated (37C, protected from light) for 15 or 30 minutes (~9% conversion). The change in fluorescence intensity over the 15-minute reaction period was normalized against no-inhibitor and no-enzyme controls and the resulting percent inhibition data were fitted to a 4-parameter Hill equation. Furin Inhibitor I was used as intraplate control.
For the compound `CCc1oc2ccccc2c1C(=O)c1cc(Br)c(O)c(Br)c1`, the Potency is 24.1 µM (active).
Same read-out and setting: for `CC1(COc2ccc(CC3SC(=O)NC3=O)cc2)CCCCC1` (stereo not given) the value was “inactive”; for `CCC(CC)(CC(=O)Nc1cccc(/C=C/c2nc(C3CCC3)cs2)c1)C(=O)O`, 21.5 µM (active); for `C[C@H]1O[C@@H](O[C@H]2CC[C@@]3(C)[C@H](CC[C@@H]4[C@@H]3C[C@@H](O)[C@]3(C)[C@@H](C5=CC(=O)OC5)CC[C@]43O)C2)C[C@H](O)[C@@H]1O[C@H]1C[C@H](O)[C@H](O[C@H]2C[C@H](O)[C@H](O[C@@H]3O[C@H](CO)[C@@H](O)[C@H](O)[C@H]3O)[C@@H](C)O2)[C@@H](C)O1`, “inactive”.
Still for that read-out and setting: the same measure for `C=C1c2cccc(O)c2C(O)=C2C(=O)[C@]3(O)C(O)=C(C(N)=O)C(=O)[C@@H](N(C)C)[C@@H]3[C@@H](O)[C@H]12`: 8.55 µM (active); for `O[C@@H](c1cc(C(F)(F)F)nc2c(C(F)(F)F)cccc12)[C@H]1CCCCN1`: “inactive”; for `CC(C)=CCOc1ccc(/C=C/C(=O)c2ccc(OCC=C(C)C)cc2OCC(=O)O)cc1`: 66.3 µM (active).

The subject of the next assay is Zika virus NS2B-NS3 protease (unlinked). Kind of assay: Optimization of GU AMC qHTS for Zika virus inhibitors: Unlinked NS2B-NS3 protease assay (AID 1347151). Further: nearly all actives have a fitted effect of over 80% in size. The conditions noted are these: recombinant ZIKV NS2B-NS3 protease, fluorogenic AMC substrate; series mostly up to 52.5 µM. An outline of the steps:
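Unlinked protease (25 nM final); buffer 10 mM Tris-HCl pH 8.0 + 0.01% Tween 20; AMC substrate; 15 min RT, dark; Δfluorescence normalized to no-inhibitor/no-enzyme controls; 4-parameter Hill fit.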
`C[C@H]1O[C@@H](O[C@H]2CC[C@@]3(C)[C@H](CC[C@@H]4[C@@H]3C[C@@H](O)[C@]3(C)[C@@H](C5=CC(=O)OC5)CC[C@]43O)C2)C[C@H](O)[C@@H]1O[C@H]1C[C@H](O)[C@H](O[C@H]2C[C@H](O)[C@H](O[C@@H]3O[C@H](CO)[C@@H](O)[C@H](O)[C@H]3O)[C@@H](C)O2)[C@@H](C)O1`: the outcome was inactive.
In the case of `NC(N)=NCc1cccc(I)c1`, the outcome was inactive.
Same read-out and setting: for `CCOC(=O)[C@H](CCc1ccccc1)N[C@@H](C)C(=O)N1[C@H](C(=O)O)C[C@H]2CCCC[C@@H]21` the value was “inactive”; for `CN=C(N)NCCC[C@H](N)C(=O)O`, “inactive”.
`O[C@@H](c1cc(C(F)(F)F)nc2c(C(F)(F)F)cccc12)[C@H]1CCCCN1`: the outcome was inactive.
Regarding `CC(C)(C)NC[C@H](O)COc1nsnc1N1CCOCC1`, the result was inactive.

The values are drawn from PubChem BioAssay (NCATS).
